This note sets out measurements from PubChem BioAssay.

The source made the active and inactive calls.

Assay [1] concerns PRMT1 (protein arginine N-methyltransferase 1). The assay can be described thus: PRMT1 binders on small-molecule microarrays, primary screen, biochemical, small-molecule microarray, 635 nm fluorescence (AID 1088).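 Also: binding of Prmt1 protein to compounds spotted on small-molecule microarray slides.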 To be noted: small-molecule microarray binding, higher = more signal.
A short description of assay [2]: yeast growth modulation, basal conditions, primary screen, YJM789 clinical isolate, OD600, 24 h (AID 1089).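 Also: growth of clinical yeast isolate S. cerevisiae YJM 789 seeded 1000 cells per well; test concentration not given here.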 As to conditions: S. cerevisiae YJM789 growth, higher = more signal, called active from +8 up or from −8 down.
Assay [3] in a line: fission yeast growth modulation, primary screen, strain 972, OD600, 24 h, no modulator (AID 1090).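 Also: basal condition with compound alone and no growth modifier present; test concentration not given here.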 To be noted: S. pombe 972 growth, higher = more signal, called active from +8 up or from −8 down.
Assay [4] in a line: S. cerevisiae growth modulation with rapamycin, primary screen, strain BY4716, OD600, 96 h (AID 1091). Also: test concentration not given here. To be noted: higher = more signal, called active from +8 up or from −8 down.
The target in assay [5] is Torsin-1A-interacting protein 2 (Homo sapiens) (UniProt Q8NFQ8). The assay can be described thus: LULL1 binders on small-molecule microarray, primary screen, cell lysate, human LULL1 lysate, 635/667 nm fluorescence (AID 1092).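 Also: probe is lysate of COS7 cells overexpressing human LULL1; score merges per-feature 667 nm fluorescence with signal-to-noise.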 To be noted: hLULL1 lysate binding, 635 nm fluorescence, higher = more signal.
Sequence of Torsin-1A-interacting protein 2 (Homo sapiens) (Q8NFQ8 whole entry, looked up): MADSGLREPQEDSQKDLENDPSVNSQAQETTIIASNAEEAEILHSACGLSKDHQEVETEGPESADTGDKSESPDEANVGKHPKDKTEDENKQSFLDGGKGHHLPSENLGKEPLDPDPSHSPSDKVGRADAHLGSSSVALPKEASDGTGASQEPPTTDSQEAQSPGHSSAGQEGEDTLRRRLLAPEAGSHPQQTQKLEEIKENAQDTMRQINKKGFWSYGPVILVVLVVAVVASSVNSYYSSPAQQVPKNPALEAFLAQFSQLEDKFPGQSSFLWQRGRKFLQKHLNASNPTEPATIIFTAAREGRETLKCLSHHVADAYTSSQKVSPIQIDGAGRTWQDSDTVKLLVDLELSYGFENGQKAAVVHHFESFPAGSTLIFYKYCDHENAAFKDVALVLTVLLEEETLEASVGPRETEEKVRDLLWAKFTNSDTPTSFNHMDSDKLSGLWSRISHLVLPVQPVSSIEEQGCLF
Assay [6] is described as follows: E. coli growth modulation, two-sided OD650, primary screen, E. coli filamentation project, strain DRC41, 24 h (AID 1093).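 Also: MC1000 strain lacking acrAB efflux and sulA so SOS filamentation is blocked; test concentration not given here.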 As to conditions: OD650, 24 h, higher = more signal, called active from +8 up or from −8 down.
The nature of assay [7]: small-molecule microarray binders of probe aLefty2, primary screen, biochemical, biotinylated probe, 635/667 nm fluorescence (AID 1094).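 Also: score merges spot fluorescence near 667 nm with spot signal-to-noise ratio.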 As to conditions: higher = more signal.
Assay [8] concerns Noggin (protein binding on small-molecule microarray). As to the kind of experiment: Noggin binders on small-molecule microarray, primary screen, biochemical, 635/667 nm fluorescence (AID 1095).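 Also: score merges 667 nm feature fluorescence with signal to noise over triplicate slides.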 To be noted: 635 nm fluorescence, higher = more signal.
Assay [9] concerns the target Neurogenic locus notch homolog protein 3 (Homo sapiens) (UniProt Q9UM47). The assay can be described thus: NOTCH3 binders on small-molecule microarray, primary screen, biochemical, 635/667 nm fluorescence (AID 1096). To be noted: NOTCH3 binding, 635 nm fluorescence, higher = more signal.
Assay [10] in a line: small-molecule microarray binders of probe aEGFR, primary screen, biochemical, biotinylated probe, 635/667 nm fluorescence (AID 1097).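 Also: probe is a biotinylated anti-EGFR antibody binding compounds printed on slides; score combines fluorescence near 667 nm and signal to noise of each spot.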 To be noted: higher = more signal.
Assay [11] relates to Plasmodium falciparum Sir2 (PF13_0152, Sir2A). The assay can be described thus: pfSir2 binders on small-molecule microarrays, primary screen, biochemical, small-molecule microarray, 635 nm fluorescence (AID 1098).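 Also: score merges spot fluorescence intensity with its signal-to-noise ratio.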 To be noted: small-molecule microarray binding, fluorescence 635 nm; higher = more signal.
Assay [12] in a line: small-molecule microarray binders of probe aDKK1, primary screen, biochemical, biotinylated probe, 635/667 nm fluorescence (AID 1099).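 Also: score merges 667nm spot fluorescence with signal to noise across triplicate slides; reference of the scale not given here.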 To be noted: higher = more signal.
Assay [13] can be described thus: small-molecule microarray binders of probe aCHRDL2, primary screen, biochemical, biotinylated probe, 635/667 nm fluorescence (AID 1100). As to conditions: higher = more signal.
A short description of assay [14]: splicing luciferase reporter signal modulators, primary screen, spliceosome inhibition project, cell-based, HEK293, splice +/- reporter (AID 1101).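 Also: HEK293 cells carrying a splicing-competent luciferase reporter gene; test concentration not given here.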 As to conditions: luminescence, 24 h, higher = more signal, called active from +8 up or from −8 down.
Assay [15] concerns the target Fibroblast growth factor 10 (Homo sapiens) (UniProt O15520). As to the kind of experiment: FGF10 binders on small-molecule microarrays, primary screen, biochemical, small-molecule microarray, 635 nm fluorescence (AID 1102). To be noted: FGF10 binding, fluorescence 635 nm, higher = more signal.
Assay [16] has as its system glycogen synthase kinase-3 (GSK3A per assay name; protocol says GSK3B). As to the kind of experiment: GSK3 binders on small-molecule microarrays, primary screen, biochemical, small-molecule microarray, 635 nm fluorescence, GSK3A (AID 1103). Also: the record names both GSK3A and GSK3B. As to conditions: small-molecule microarray binding, fluorescence 635 nm; higher = more signal.
The target of assay [17] is Epidermal growth factor receptor (Homo sapiens) (UniProt P00533). The assay can be described thus: EGFR binders on small-molecule microarrays, primary screen, biochemical, small-molecule microarray, 635 nm fluorescence (AID 1104).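 Also: score merges 667 nm emission intensity with spot signal to noise over triplicate slides.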 To be noted: EGFR binding, higher = more signal.
Sequence of Epidermal growth factor receptor (Homo sapiens) (P00533 whole entry, looked up): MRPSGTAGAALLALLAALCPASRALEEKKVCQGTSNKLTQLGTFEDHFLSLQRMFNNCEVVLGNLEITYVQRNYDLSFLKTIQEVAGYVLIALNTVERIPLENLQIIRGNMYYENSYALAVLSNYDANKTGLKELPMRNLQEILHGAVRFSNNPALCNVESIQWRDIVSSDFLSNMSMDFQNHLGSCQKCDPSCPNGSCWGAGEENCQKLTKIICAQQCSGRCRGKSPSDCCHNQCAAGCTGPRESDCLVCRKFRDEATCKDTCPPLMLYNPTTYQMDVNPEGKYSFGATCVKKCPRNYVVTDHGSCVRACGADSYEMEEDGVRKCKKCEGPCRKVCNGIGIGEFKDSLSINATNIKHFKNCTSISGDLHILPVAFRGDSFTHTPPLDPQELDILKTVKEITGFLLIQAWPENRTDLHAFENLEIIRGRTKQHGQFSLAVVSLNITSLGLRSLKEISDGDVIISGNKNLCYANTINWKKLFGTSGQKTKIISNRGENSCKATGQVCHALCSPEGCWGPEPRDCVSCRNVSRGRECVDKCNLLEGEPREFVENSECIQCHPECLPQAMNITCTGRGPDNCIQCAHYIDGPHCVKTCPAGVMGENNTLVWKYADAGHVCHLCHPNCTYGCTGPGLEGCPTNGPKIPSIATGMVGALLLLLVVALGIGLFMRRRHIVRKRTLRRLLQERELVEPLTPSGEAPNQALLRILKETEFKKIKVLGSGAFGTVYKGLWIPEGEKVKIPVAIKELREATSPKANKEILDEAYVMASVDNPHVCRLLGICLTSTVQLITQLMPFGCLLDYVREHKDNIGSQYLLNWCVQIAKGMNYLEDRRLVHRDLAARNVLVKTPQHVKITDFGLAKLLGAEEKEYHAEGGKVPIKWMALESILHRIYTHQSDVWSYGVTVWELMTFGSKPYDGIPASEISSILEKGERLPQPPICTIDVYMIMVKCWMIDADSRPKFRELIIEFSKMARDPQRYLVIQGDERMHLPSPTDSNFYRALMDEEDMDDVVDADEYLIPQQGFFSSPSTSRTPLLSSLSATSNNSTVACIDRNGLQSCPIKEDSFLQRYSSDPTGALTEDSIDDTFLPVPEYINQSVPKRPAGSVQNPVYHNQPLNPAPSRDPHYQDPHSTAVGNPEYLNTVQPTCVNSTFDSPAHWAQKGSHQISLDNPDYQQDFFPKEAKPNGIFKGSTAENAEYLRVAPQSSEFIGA
Assay [18] deals with Follistatin-related protein 3 (Homo sapiens) (UniProt O95633). As to the kind of experiment: FSTL3 binders on small-molecule microarrays, primary screen, biochemical, small-molecule microarray, 635 nm fluorescence (AID 1105).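 Also: score merges emission near 667 nm and signal to noise per printed spot across three slides.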 As to conditions: FSTL3 binding, higher = more signal.
Sequence of Follistatin-related protein 3 (Homo sapiens) (O95633 whole entry, looked up): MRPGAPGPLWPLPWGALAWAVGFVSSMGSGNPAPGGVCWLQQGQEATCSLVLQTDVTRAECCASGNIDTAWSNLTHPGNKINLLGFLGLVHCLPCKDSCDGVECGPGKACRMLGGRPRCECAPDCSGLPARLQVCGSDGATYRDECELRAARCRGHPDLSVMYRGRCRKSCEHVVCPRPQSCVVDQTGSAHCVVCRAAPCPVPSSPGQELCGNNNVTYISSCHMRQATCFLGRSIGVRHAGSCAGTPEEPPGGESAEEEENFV
Assay [19] has as its target Dickkopf-related protein 1 (Homo sapiens) (UniProt O94907). As to the kind of experiment: DKK1 binders on small-molecule microarrays, primary screen, biochemical, small-molecule microarray, 635 nm fluorescence scan (AID 1106).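 Also: score merges emission near 667 nm with signal to noise over three replicate slides.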 To be noted: DKK1 binding, higher = more signal.
The subject of assay [20] is Inhibin beta A chain (activin A). The assay can be described thus: INHBA (activin A) binders on microarrays, primary screen, biochemical, small-molecule microarray, 635 nm fluorescence scan (AID 1107).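 Also: mouse activin A protein probed at 4.33 µg/mL on printed slides; score merges bound-protein fluorescence near 667 nm with spot signal-to-noise.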 As to conditions: small-molecule microarray binding, higher = more signal.

Sequence of Dickkopf-related protein 1 (Homo sapiens) (O94907 whole entry, looked up): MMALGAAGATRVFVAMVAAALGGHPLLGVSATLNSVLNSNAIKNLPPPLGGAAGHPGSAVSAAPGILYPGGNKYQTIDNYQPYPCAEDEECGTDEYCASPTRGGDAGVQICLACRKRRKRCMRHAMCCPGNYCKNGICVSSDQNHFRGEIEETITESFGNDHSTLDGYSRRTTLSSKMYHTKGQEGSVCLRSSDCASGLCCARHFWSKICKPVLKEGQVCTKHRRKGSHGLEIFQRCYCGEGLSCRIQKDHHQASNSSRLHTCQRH
Sequence of Fibroblast growth factor 10 (Homo sapiens) (O15520 whole entry, looked up): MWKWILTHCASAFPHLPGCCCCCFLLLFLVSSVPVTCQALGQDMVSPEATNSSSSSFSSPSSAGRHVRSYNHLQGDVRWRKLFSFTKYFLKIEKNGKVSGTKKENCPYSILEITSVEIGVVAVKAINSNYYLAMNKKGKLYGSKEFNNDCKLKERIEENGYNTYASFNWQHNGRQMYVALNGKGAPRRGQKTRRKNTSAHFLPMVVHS
Sequence of Neurogenic locus notch homolog protein 3 (Homo sapiens) (Q9UM47 whole entry, looked up): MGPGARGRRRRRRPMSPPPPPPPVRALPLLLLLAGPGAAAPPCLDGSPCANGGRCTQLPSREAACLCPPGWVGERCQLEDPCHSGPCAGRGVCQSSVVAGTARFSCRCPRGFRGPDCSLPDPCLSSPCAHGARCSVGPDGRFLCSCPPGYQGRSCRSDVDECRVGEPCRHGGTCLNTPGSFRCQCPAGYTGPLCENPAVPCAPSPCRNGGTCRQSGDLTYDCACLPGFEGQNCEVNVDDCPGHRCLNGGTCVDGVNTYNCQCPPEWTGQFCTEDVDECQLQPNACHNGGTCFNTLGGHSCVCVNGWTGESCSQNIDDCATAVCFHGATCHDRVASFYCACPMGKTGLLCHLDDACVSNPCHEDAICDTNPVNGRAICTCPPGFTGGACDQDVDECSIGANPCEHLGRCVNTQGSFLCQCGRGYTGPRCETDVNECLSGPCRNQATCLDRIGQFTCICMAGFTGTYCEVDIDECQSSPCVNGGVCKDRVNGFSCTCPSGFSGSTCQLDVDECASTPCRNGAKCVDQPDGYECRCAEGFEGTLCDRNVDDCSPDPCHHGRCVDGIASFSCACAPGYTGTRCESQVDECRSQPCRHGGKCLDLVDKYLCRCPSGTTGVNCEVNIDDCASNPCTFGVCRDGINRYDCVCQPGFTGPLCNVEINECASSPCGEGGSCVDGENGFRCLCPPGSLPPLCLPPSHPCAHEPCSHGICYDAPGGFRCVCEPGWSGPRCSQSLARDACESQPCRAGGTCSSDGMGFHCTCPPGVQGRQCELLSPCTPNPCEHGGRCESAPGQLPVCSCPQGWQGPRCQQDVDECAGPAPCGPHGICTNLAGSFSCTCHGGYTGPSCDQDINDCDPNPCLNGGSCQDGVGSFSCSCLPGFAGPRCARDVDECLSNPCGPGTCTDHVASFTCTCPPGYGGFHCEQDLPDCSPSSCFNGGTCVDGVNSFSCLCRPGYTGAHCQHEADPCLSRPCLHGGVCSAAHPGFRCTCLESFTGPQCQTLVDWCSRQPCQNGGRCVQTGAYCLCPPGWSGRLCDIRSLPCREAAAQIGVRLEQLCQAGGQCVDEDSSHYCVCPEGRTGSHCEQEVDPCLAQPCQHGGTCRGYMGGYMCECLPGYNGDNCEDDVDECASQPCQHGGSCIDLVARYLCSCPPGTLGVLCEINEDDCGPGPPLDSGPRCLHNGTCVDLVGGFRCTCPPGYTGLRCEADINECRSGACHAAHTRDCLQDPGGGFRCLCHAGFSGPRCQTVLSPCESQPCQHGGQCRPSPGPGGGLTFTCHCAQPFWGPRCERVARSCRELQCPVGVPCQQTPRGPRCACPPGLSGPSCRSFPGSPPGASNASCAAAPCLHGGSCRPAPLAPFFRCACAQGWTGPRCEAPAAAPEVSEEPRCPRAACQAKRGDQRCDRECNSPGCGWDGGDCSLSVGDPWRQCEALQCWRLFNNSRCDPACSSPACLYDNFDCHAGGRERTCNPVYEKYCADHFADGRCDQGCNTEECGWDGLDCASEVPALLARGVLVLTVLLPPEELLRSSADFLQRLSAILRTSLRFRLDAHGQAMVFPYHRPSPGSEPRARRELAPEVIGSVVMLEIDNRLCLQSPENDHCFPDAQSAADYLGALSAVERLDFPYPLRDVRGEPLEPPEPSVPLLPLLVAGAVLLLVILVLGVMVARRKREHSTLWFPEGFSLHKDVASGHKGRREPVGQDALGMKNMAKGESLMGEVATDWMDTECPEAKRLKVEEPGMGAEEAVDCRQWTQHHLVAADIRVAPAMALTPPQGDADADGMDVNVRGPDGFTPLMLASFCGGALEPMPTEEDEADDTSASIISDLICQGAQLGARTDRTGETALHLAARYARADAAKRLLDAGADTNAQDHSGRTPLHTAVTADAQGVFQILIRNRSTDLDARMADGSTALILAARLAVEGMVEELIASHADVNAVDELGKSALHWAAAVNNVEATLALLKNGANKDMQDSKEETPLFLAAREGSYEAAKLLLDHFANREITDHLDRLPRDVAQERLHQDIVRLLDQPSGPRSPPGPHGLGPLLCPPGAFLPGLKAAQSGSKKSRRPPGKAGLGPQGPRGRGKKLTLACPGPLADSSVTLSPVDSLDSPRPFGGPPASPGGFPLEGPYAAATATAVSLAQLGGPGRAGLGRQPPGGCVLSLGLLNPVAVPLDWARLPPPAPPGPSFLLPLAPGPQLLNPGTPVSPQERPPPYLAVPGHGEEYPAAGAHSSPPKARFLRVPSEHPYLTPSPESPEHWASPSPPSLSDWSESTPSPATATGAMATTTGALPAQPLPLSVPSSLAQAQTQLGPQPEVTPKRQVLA

As for `CCOC(=O)NN=C1C[C@@H](O)[C@@H](O)[C@@H]2[C@@H]3C(=O)N(C4CCCCC4)C(=O)[C@@H]3CC[C@@H]12`, the composite z-score in [1] is -0.319; in [5], 0.156; in assay [7], -0.028; in [8], 0.257; in [9], 0.324; in [10] it was -0.0329. In addition, the composite z-score in assay [11] was 0.104; in [12] it was -0.192; in assay [13], -0.499; in assay [15] it was 0.534; in [16], 0.132; in assay [17] it was 0.34. Moreover, the composite z-score came to 0.297 in [18], 0.476 in assay [19] and 0.212 in assay [20]. Further, the z-score is -1.33 (inactive) in assay [2]; -0.895 (inactive) in assay [3]; -0.495 (inactive) in assay [4]; 0.637 (inactive) in [6]; 1.06 (inactive) in [14].

In the case of `C[C@@H]1C=CCC(=O)OC[C@H](C)C(=O)N[C@@H](C)C(=O)OC1`, the composite z-score in assay [1] is 0.552; in assay [5], -0.412; in [7], -0.293; in assay [8] it was 0.828; in assay [9], 0.254; in assay [10], 0.0886. The composite z-score was 0.57 in [11]; -0.242 in assay [12]; -0.791 in assay [13]; 0.336 in assay [15]; 0.252 in assay [16]; 0.282 in [17]. Besides, the composite z-score is 0.413 in assay [18], 0.814 in assay [19] and -0.658 in assay [20]. In addition, the z-score in assay [2] is 0.664 (inactive); in assay [3] it was 0.406 (inactive); in assay [4] it was -0.113 (inactive); in assay [6] it was 0.715 (inactive); in [14], -0.586 (inactive).

With `CC(C)(C)N1C(=O)[C@H]2[C@H]3[C@H](O)[C@H](O)CC(=NOCc4ccccc4)[C@@H]3CC[C@H]2C1=O`, the composite z-score in [1] is 0.966; in assay [5] it was 1.16; in assay [7] it was -0.0574; in assay [8], 0.524; in [9] it was 0.63; in [10] it was 0.328. The composite z-score is 0.616 in assay [11]; -0.192 in assay [12]; 0.24 in [13]; 0.97 in [15]; 0.535 in assay [16]; 0.455 in assay [17]. Further, the composite z-score in assay [18] stood at 0.988; in assay [19] it was 1.59; in assay [20], 0.528. Also, the z-score in assay [2] is -1.86 (inactive); in assay [3] it was -0.752 (inactive); in assay [4], -0.715 (inactive); in [6] it was -0.207 (inactive); in assay [14], -1.07 (inactive).

For the compound `CC(C)[C@@H](OCc1ccccc1)[C@H](C)C=NO[C@H](C)c1cn([C@H](CO)Cc2ccccc2)nn1`, the composite z-score in assay [1] was 1.55; in assay [5], 0.825; in assay [7], -0.153; in assay [8] it was 0.453; in [9], 0.712; in assay [10], -0.0828. The composite z-score in assay [11] was 0.45; in assay [12], -0.25; in [13], -0.566; in assay [15] it was 0.503; in assay [16] it was 0.562; in assay [17] it was 0.173. For the same compound, the composite z-score is 0.474 in assay [18], 0.804 in [19] and -0.172 in assay [20]. In addition, the z-score is -2.33 (inactive) in assay [2]; -3.29 (inactive) in [3]; -1.26 (inactive) in assay [4]; -0.671 (inactive) in [6]; -0.652 (inactive) in assay [14].

In the case of `Cc1ccc(S[C@]2(C(=O)O)CC(=O)N(Cc3ccccc3)[C@@H]2c2ccc(CO)cc2I)cc1`, the composite z-score was 0.135 in assay [1]; 1.28 in assay [5]; -0.103 in [7]; -0.404 in [8]; -0.683 in assay [9]; -0.261 in [10]. Moreover, the composite z-score is 1.17 in [11]; -0.0401 in assay [12]; 0.894 in [13]; -0.406 in assay [15]; -0.0099 in assay [16]; -0.814 in [17]. Moreover, the values for the composite z-score in assay [18], in assay [19] and in assay [20] were -0.417, -0.776 and 0.84, respectively. Also, the z-score is -0.866 (inactive) in [2]; -1.17 (inactive) in assay [3]; 1.29 (inactive) in [4]; -0.104 (inactive) in [6]; -0.982 (inactive) in assay [14].
